About 83,000 compounds went through this panel and 20% of them were active in at least one assay; those are over-represented in the sample as a whole.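 Percent growth is the endpoint: 0 to 100 indicates growth inhibition (40 means 60% inhibition), 0 means no net growth, and negative values indicate cell death.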 A number with no mark means an inactive call. Calls of active or inactive are those of the source. The calls were made as follows: active = growth percent below 10; inactive = the rest.
Columns and labels:
Test in all cases: NCI-60 one-dose screen, 48 h (100 = growth as untreated, 0 = no growth, -100 = all killed)
Conditions in all cases: 10 µM unless noted
[1] = tested on: DU-145 prostate
[2] = tested on: K-562 leukemia
[3] = tested on: MALME-3M melanoma
[4] = tested on: MDA-MB-231 breast
[5] = tested on: RXF 393 renal
[6] = tested on: SF-268 CNS
[7] = tested on: SF-295 CNS
[8] = tested on: SF-539 CNS
[9] = tested on: UACC-257 melanoma
[10] = tested on: M14 melanoma

**Q.** Which results are given for CCc1cccc(-c2ccccc2)c1?
**A.** growth [1]: 110%; growth [2]: 109%; growth [3]: 114%; growth [4]: 114%; growth [5]: 130%; growth [6]: 108%; growth [7]: 107%; growth [8]: 97.6%; growth [9]: 99.1%; growth [10]: 92.6%

**Q.** COc1cc(NC(C)CCCN2C(=O)c3ccccc3C2=O)c2ncccc2c1OC (stereo not given) was tested. Which growth [1] did it give?
**A.** 104%

**Q.** And the growth [2]?
**A.** 71.3%

**Q.** And the growth [3]?
**A.** 74.1%

**Q.** And the growth [4]?
**A.** 90.2%

**Q.** And the growth [5]?
**A.** 95%

**Q.** And the growth [6]?
**A.** 108%

**Q.** What about the growth [7] of the same molecule?
**A.** 81.1%

**Q.** What about the growth [8] of the same molecule?
**A.** 98.6%

**Q.** What about the growth [9] of the same molecule?
**A.** 99.4%

**Q.** What about the growth [10] of the same molecule?
**A.** 78.7%

**Q.** With COc1cc2c(/C=C3/C(=O)Nc4ccc(O)cc43)c(Cl)n(Cc3cc(OC)c(OC)c(OC)c3)c2cc1C as the molecule, how does the growth [1] read?
**A.** 20.4%

**Q.** And the growth [2]?
**A.** -30.7% (active)

**Q.** What about the growth [3] of the same molecule?
**A.** 2.88% (active)

**Q.** And the growth [4]?
**A.** 61%

**Q.** And the growth [5]?
**A.** -20.9% (active)

**Q.** What about the growth [6] of the same molecule?
**A.** 24%

**Q.** What about the growth [7] of the same molecule?
**A.** 38.9%

**Q.** And the growth [8]?
**A.** -16.7% (active)

**Q.** What about the growth [9] of the same molecule?
**A.** 20.5%

**Q.** And the growth [10]?
**A.** 11.5%

**Q.** COc1ccc2c(c1)C(=O)/C(=C/c1cccc(OCC(=O)c3ccccc3)c1)O2 was tested. Which growth [1] did it give?
**A.** 13.5%

**Q.** And the growth [2]?
**A.** -98.3% (active)

**Q.** What about the growth [3] of the same molecule?
**A.** 45.1%

**Q.** What about the growth [4] of the same molecule?
**A.** 67.3%

**Q.** And the growth [5]?
**A.** -56.8% (active)

**Q.** What about the growth [6] of the same molecule?
**A.** 36.2%

**Q.** And the growth [7]?
**A.** 91.3%

**Q.** And the growth [8]?
**A.** -14.7% (active)

**Q.** What about the growth [9] of the same molecule?
**A.** 42.9%

**Q.** What about the growth [10] of the same molecule?
**A.** 49.8%

**Q.** For Cc1cc2c(cc1C)N(C(=O)CCl)CCN2C(=O)CCl, which growth [1] is on record?
**A.** -97.8% (active)

**Q.** What about the growth [2] of the same molecule?
**A.** 5.44% (active)

**Q.** What about the growth [3] of the same molecule?
**A.** -57.3% (active)

**Q.** And the growth [4]?
**A.** -45.9% (active)

**Q.** And the growth [5]?
**A.** -47.1% (active)

**Q.** What about the growth [6] of the same molecule?
**A.** -33.4% (active)

**Q.** And the growth [7]?
**A.** 11.8%

**Q.** What about the growth [8] of the same molecule?
**A.** -85.6% (active)

**Q.** And the growth [9]?
**A.** -67.2% (active)

**Q.** What about the growth [10] of the same molecule?
**A.** -12.1% (active)

**Q.** How did the growth [1] turn out when CN(C)CCS(=O)(=O)Nc1cc(-c2ccc3ncnc(Nc4ccc(F)c(Cl)c4)c3c2)cnc1Cl was run?
**A.** -3.31% (active)

**Q.** And the growth [2]?
**A.** 9.31% (active)

**Q.** What about the growth [3] of the same molecule?
**A.** -23.2% (active)

**Q.** And the growth [4]?
**A.** -26.8% (active)

**Q.** What about the growth [5] of the same molecule?
**A.** -47.2% (active)

**Q.** What about the growth [6] of the same molecule?
**A.** -20.9% (active)

**Q.** And the growth [7]?
**A.** 10.1%

**Q.** What about the growth [8] of the same molecule?
**A.** -22.2% (active)

**Q.** And the growth [9]?
**A.** -0.224% (active)

**Q.** And the growth [10]?
**A.** 4.73% (active)

**Q.** Which growth [1] does the source give for Nc1nc(=S)ss1 here?
**A.** 116%

**Q.** What about the growth [2] of the same molecule?
**A.** 98.1%

**Q.** What about the growth [3] of the same molecule?
**A.** 111%

**Q.** What about the growth [4] of the same molecule?
**A.** 112%

**Q.** And the growth [5]?
**A.** 101%

**Q.** And the growth [6]?
**A.** 108%

**Q.** What about the growth [7] of the same molecule?
**A.** 102%

**Q.** What about the growth [8] of the same molecule?
**A.** 111%

**Q.** And the growth [9]?
**A.** 90.2%

**Q.** What about the growth [10] of the same molecule?
**A.** 101%

**Q.** Which results are given for C/C(=N/O)c1ccc(NC(=O)Cn2nc(-c3ccc(Cl)cc3)nc2N)cc1?
**A.** growth [1]: 104%; growth [2]: 99.3%; growth [3]: 102%; growth [4]: 82.7%; growth [5]: 100%; growth [6]: 89.2%; growth [7]: 107%; growth [8]: 97.3%; growth [9]: 73%; growth [10]: 107%

**Q.** With O=C(NCCNc1nccc(-c2c(-c3cccc(O)c3)nc3sccn23)n1)c1ccc(N2CCOCC2)c(C(F)(F)F)c1 as the molecule, how does the growth [1] read?
**A.** 94.9%

**Q.** What about the growth [2] of the same molecule?
**A.** 63%

**Q.** What about the growth [3] of the same molecule?
**A.** -4.27% (active)

**Q.** What about the growth [4] of the same molecule?
**A.** 64.9%

**Q.** And the growth [5]?
**A.** 57.6%

**Q.** What about the growth [6] of the same molecule?
**A.** 79.1%

**Q.** What about the growth [7] of the same molecule?
**A.** 67.5%

**Q.** What about the growth [8] of the same molecule?
**A.** 77.8%

**Q.** What about the growth [9] of the same molecule?
**A.** 15.8%

**Q.** And the growth [10]?
**A.** 19.1%

**Q.** O=[N+]([O-])c1cccc(C2c3ccccc3Oc3ccccc32)c1 was tested. Which growth [1] did it give?
**A.** 101%

**Q.** And the growth [2]?
**A.** 65.7%

**Q.** What about the growth [3] of the same molecule?
**A.** 101%

**Q.** And the growth [4]?
**A.** 92%

**Q.** What about the growth [5] of the same molecule?
**A.** 109%

**Q.** And the growth [6]?
**A.** 102%

**Q.** What about the growth [7] of the same molecule?
**A.** 76.9%

**Q.** What about the growth [8] of the same molecule?
**A.** 112%

**Q.** What about the growth [9] of the same molecule?
**A.** 104%

**Q.** What about the growth [10] of the same molecule?
**A.** 110%

**Q.** CC(=O)CC/C=C(\C)[C@H](O)[C@H](C)C(=O)O[C@H]1C[C@H](C)C=C2C=C[C@@]3(C)O[C@@H](O)CC(=O)[C@]3(C)[C@H]21 was tested. Which growth [1] did it give?
**A.** -22% (active)

**Q.** What about the growth [2] of the same molecule?
**A.** -8.89% (active)

**Q.** What about the growth [3] of the same molecule?
**A.** -82.5% (active)

**Q.** And the growth [4]?
**A.** -39.2% (active)

**Q.** What about the growth [5] of the same molecule?
**A.** -88% (active)

**Q.** What about the growth [6] of the same molecule?
**A.** -21.5% (active)

**Q.** And the growth [7]?
**A.** -22.7% (active)

**Q.** And the growth [8]?
**A.** -35.2% (active)

**Q.** And the growth [9]?
**A.** -33.7% (active)

**Q.** What about the growth [10] of the same molecule?
**A.** -84.2% (active)

**Q.** How did the growth [1] turn out when O=C(NCCNc1nccc(-c2c(-c3cccc(O)c3)nc3sccn23)n1)Nc1cc(C(F)(F)F)cc(C(F)(F)F)c1 was run?
**A.** 97.1%

**Q.** And the growth [2]?
**A.** 72.7%

**Q.** And the growth [3]?
**A.** 60.5%

**Q.** And the growth [4]?
**A.** 41.4%

**Q.** What about the growth [5] of the same molecule?
**A.** 41.4%

**Q.** What about the growth [6] of the same molecule?
**A.** 69.4%

**Q.** And the growth [7]?
**A.** 66.7%

**Q.** What about the growth [8] of the same molecule?
**A.** 96.5%

**Q.** What about the growth [9] of the same molecule?
**A.** 57%

**Q.** And the growth [10]?
**A.** 21.4%
